This passage reports growth results from PubChem BioAssay (NCI).

The structures appear in SMILES notation. About 83,000 compounds went through this panel and 20% of them were active in at least one assay; those are over-represented in the sample as a whole.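 Growth was measured after 48 h exposure to one concentration of compound in 96-well plates. Values under 10 count as active.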 The source made the active and inactive calls.

This assay relates to HCC-2998 colon. Description: NCI-60 one-dose screen, 48 h (100 = growth as untreated, 0 = no growth, -100 = all killed). The conditions noted are these: 10 µM. As for the experimental part:
Growth inhibition of the HCC-2998 human tumor cell line is measured as a screen for anti-cancer activity. Cells are grown in 96 well plates and exposed to the test compound for 48 hours. Compounds are tested at a single concentration, which is 10^-5 M for most compounds. The reported endpoint is percent growth (GI% or GIPRCNT), where numbers from 0 - 100% represent growth inhibition, and numbers from -100% - 0 represent cell death. For example, a value of 40 represents 60% growth inhibition. A value of 0 means no net growth occurred over the course of the experiment. A value of -40 indicates 40% of cells at the beginning of the experiment died by the end of the experiment. A value of -100 means all cells are dead at the end of the experiment.
NCI-60 Human Tumor Cell Lines Screen was performed using the standard one-dose NCI protocol, which is described in more detail at https://dtp.cancer.gov/discovery_development/nci-60/default.htm.
Compounds with GIPRCNT values below 10 were considered active. Activity score was based on GIPRCNT using the following formula: […]
Score is 0 for GIPRCNT values of 100 or above, 50 for GIPRCNT values of 0, and 100 for GIPRCNT values of -100.
As to `COc1ccc2c(CCCC(c3ccccc3)c3ccccc3)c3[n+](cc2c1OC)CCc1cc2c(cc1-3)OCO2`, the growth is -81.9% (active).
As to `CN1C/C=C\CCOc2cccc(c2)-c2ccnc(n2)Nc2cccc(c2)C1`, the growth is -40% (active).
Then `COC(=O)[C@H](Cc1ccc(O)cc1)NC(=O)[C@@H](OC)[C@@H]1Cc2cc3cc(OC4CC(OC5CC(O)C(O)C(C)O5)C(O)C(C)O4)c(C)c(O)c3c(O)c2C(=O)[C@H]1OC1CC(OC2CC(OC3CC(C)(O)C(O)C(C)O3)C(O)C(C)O2)C(O)C(C)O1` (stereo not given in full), with -67% (active); and `O=C(/C=C/c1ccc2c(c1)OCO2)c1c(O)c2ccccc2oc1=O`, with 112% (inactive); and `COc1ccc(-c2nc(N)ncc2Oc2ccccc2OC)c(O)c1`, with 50.6% (inactive).
Then `Cc1cnc(NC(=O)Nc2cc(Br)c(C)cc2OC[C@@H]2CNCCO2)cn1`, with 12% (inactive); and `COC(=O)[C@H](C)NC(=O)[C@@H](OC)[C@@H]1Cc2cc3cc(OC4CC(OC5CC(O)C(O)C(C)O5)C(O)C(C)O4)c(C)c(O)c3c(O)c2C(=O)[C@H]1OC1CC(OC2CC(OC3CC(C)(O)C(O)C(C)O3)C(O)C(C)O2)C(O)C(C)O1` (stereo not given in full), with -44% (active); and `Cn1cc(-c2[nH]c3cc(NC(=O)[C@H](N)C4CCCCC4)cc4c3c2C=NNC4=O)cn1`, with 32.6% (inactive).
Regarding `CSc1nc2ncncc2[nH]1`, the growth was 108% (inactive).
As for `O=C(CNc1nnc(-c2ccc(Cl)cc2)o1)Nc1ccc(-c2nc3ccccc3s2)cc1`, the growth is 93.5% (inactive).
Regarding `N[C@@H]1CCCN(c2c(/C=C3\SC(=O)NC3=O)cccc2-c2ccccc2)C1`, the growth was 74.8% (inactive).
In the case of `CCOC(=O)C1=C(C)N=C2Sc3cc(OC(F)(F)F)ccc3N2[C@H]1c1ccccn1` it was 69.4% (inactive).
`NC(=O)c1n[nH]n2c1nc(=O)c1c3c(sc12)CCCC3`: the growth was 104% (inactive).
On to `CNC(=O)CN1CCC(Oc2cc3c(Nc4cccc(Cl)c4F)ncnc3cc2OC)CC1`, for which the growth is 83.2% (inactive).
On to `CN1[C@@H]2CC[C@H]1/C(=C\c1ccccc1)C1=C2[C@@H](c2ccccc2)C(C#N)=C(N)O1`, for which the growth is 87.7% (inactive).
In the case of `O=S1(=O)OC(c2cc(Cl)c(O)c(Br)c2)(c2cc(Cl)c(O)c(Br)c2)c2ccccc21` it was 103% (inactive); in that of `CCc1cc2c(cc1N1CCC(N3CCOCC3)CC1)C(C)(C)c1[nH]c3cc(C#N)ccc3c1C2=O`, 5.22% (active).
As to `Cc1ccc(Nc2nccc(N(C)c3ccc4c(C)n(C)nc4c3)n2)cc1S(N)(=O)=O`, the growth was -5.85% (active).
In the case of `CC/C(=C(/c1ccc(Cl)cc1)c1ccc(OCCN2CCCCC2)cc1)c1ccc(Cl)cc1`, the growth was 89.4% (inactive).
Consider `O=CC(OC(=O)c1ccccc1)C(OC(=O)c1ccccc1)C(COC(c1ccccc1)(c1ccccc1)c1ccccc1)OC(=O)c1ccccc1` (stereo not given), for which the growth was 96.6% (inactive).
In the case of `CC[C@H](Nc1ncnc2nc[nH]c12)c1nc2cccc(F)c2c(=O)n1-c1ccccc1` it was 85.9% (inactive); in that of `COC(=O)c1ccc2c(C(=Nc3ccc(N(C)C(=O)CN4CCN(C)CC4)cc3)c3ccccc3)c(O)[nH]c2c1`, 84.3% (inactive).
On to `CCN1CCN(Cc2ccc(Cc3ncc(F)c(-c4cc(F)c5nc(C)n(C(C)C)c5c4)n3)nc2)CC1`, for which the growth is 54.7% (inactive).
As to `Cc1[nH]n(C(N)=S)c(=O)c1N=Nc1ccc(S(=O)(=O)Nc2ccncn2)cc1`, the growth was 105% (inactive).
For the molecule `CCN1/C(=C/C=C/c2n(-c3ccccc3)c3ccc(-c4nc5ccccc5s4)cc3[n+]2CC)N(c2ccccc2)c2ccc(-c3nc4ccccc4s3)cc21`, the growth is 33.3% (inactive).
`C=C1C(=O)O[C@H]2[C@H]1CC/C(C=Nc1c(N)cc(C(F)(F)F)cc1C(F)(F)F)=C\CC[C@@]1(C)O[C@@H]21`: the growth is -77.5% (active).
As to `CCN1CCN(Cc2ccc(NC(=O)Nc3nc(-c4cc(OC)c(OC)c(OC)c4)cs3)cc2C(F)(F)F)CC1`, the growth was -36.6% (active).
Regarding `O=C1OCC2=C1C(c1cccc(F)c1)c1cc3c(cc1N2CCO)OCCO3` (stereo not given), the growth was 8.09% (active).
As for `CC1(O)CC(c2nc(-c3ccc4ccc(-c5ccccc5)nc4c3)c3c(N)nccn23)C1` (stereo not given), the growth is 48.7% (inactive).
As for `O=C(Nc1cccc([N+](=O)[O-])c1)c1ccc(Cl)c(Cl)c1`, the growth is 120% (inactive).
In the case of `CCN1CCN(c2nc(C)cc(N(CCNc3ccnc4cc(Cl)ccc34)Cc3ccc4c(c3)OCO4)n2)CC1`, the growth was -29.8% (active).
`C=CCCCOC1[C@H](OCc2ccccc2)C(OCc2ccccc2)C(OC)O[C@@H]1CNC(=O)c1cccc(I)c1` (stereo not given in full): the growth was 86.7% (inactive).
In the case of `CC(C)(C)CC(C)(C)Nc1c(-c2c(O)c3ccccc3oc2=O)nc2c(Cl)cc(C(F)(F)F)cn12` it was 107% (inactive); in that of `COCc1c(-c2ccc(NC(=O)Nc3cc(C(F)(F)F)ccc3F)c(F)c2)c2c(N)ncnn2c1CN1CCOCC1`, -52.1% (active).
For `CSC1=C(N)C(=O)c2[nH]cc(CO)c2C1=N`, the growth was -94.1% (active).
Take `Cc1sc2c(c1C)c(=O)nc1c(-c3nc4ccccc4s3)n[nH]n12`: the growth is 96.3% (inactive).
For the molecule `COc1cc(OC)c(/C=C/S(=O)(=O)Cc2ccc(OC)c(NCC(=O)O)c2)c(OC)c1`, the growth is 5.81% (active).
Regarding `Cc1nc2ccc(-n3ncc(C(=O)c4cc5ccccc5[nH]4)c3N)cc2[nH]1`, the growth is 68.8% (inactive).
On to `COc1cc2c(Oc3ccc(NC(=O)C4(C(=O)Nc5ccc(F)cc5)CC4)cc3F)ccnc2cc1OCCCN1CCOCC1`, for which the growth was 7.76% (active).
On to `Clc1ccc(C(Cn2ccnc2)OCc2ccsc2Cl)c(Cl)c1` (stereo not given), for which the growth is 53.8% (inactive).
